Test results as given in the supplement of paper PMC4466140.

Experiments:
Experiment in all cases: SPOT peptide array binding signal intensity (averaged, normalized) (arbitrary units (background-subtracted, floor 0; scale differs between SH3 domains)); higher = stronger binding of the SH3 domain to the peptide
SpBzz1-D2 = molecular target: SpBzz1-D2
Outline: (§1)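 Detection of bound protein relied on anti-GST antibody, an HRP anti-mouse secondary and luminol, with imaging and quantification in Genespotter. The bound protein was GST-fused SH3 domains from four yeast species, incubated at 10 μg/ml overnight at 4°C in TBS-based blocking buffer on cellulose membranes carrying synthetic 15-mer peptides with cysteines replaced by serines. Binding signal is normalized, background-subtracted spot intensity averaged over replicates, in arbitrary units that differ between domains.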

SpCyk3 = molecular target: SpCyk3
Outline: as §1

SpHof1 = molecular target: SpHof1
Outline: as §1

SpHof1-2 = molecular target: SpHof1-2
Outline: as §1

SpHof1-3 = molecular target: SpHof1-3
Outline: as §1

SpHse1 = molecular target: SpHse1
Outline: as §1

SpLsb1 = molecular target: SpLsb1
Outline: as §1

SpLsb4 = molecular target: SpLsb4
Outline: as §1

SpMyo1 = molecular target: SpMyo1
Outline: as §1

SpNbp2 = molecular target: SpNbp2
Outline: as §1

SpPex13 = molecular target: SpPex13
Outline: as §1

SpRvs167 = molecular target: SpRvs167
Outline: as §1

SpSla1-D1-D2 = molecular target: SpSla1-D1-D2
Outline: as §1

SpSla1-D3 = molecular target: SpSla1-D3
Outline: as §1

AgAbp1 = molecular target: AgAbp1
Outline: as §1

AgBbc1 = molecular target: AgBbc1
Outline: as §1

AgBem1-D1 = molecular target: AgBem1-D1
Outline: as §1

AgBzz1-D1 = molecular target: AgBzz1-D1
Outline: as §1

AgBzz1-D2 = molecular target: AgBzz1-D2
Outline: as §1

AgCyk3 = molecular target: AgCyk3
Outline: as §1

AgFus1 = molecular target: AgFus1
Outline: as §1

AgHof1 = molecular target: AgHof1
Outline: as §1

AgHse1 = molecular target: AgHse1
Outline: as §1

AgLsb1 = molecular target: AgLsb1
Outline: as §1

AgLsb4 = molecular target: AgLsb4
Outline: as §1

AgMyo5 = molecular target: AgMyo5
Outline: as §1

AgNbp2 = molecular target: AgNbp2
Outline: as §1

AgRvs167 = molecular target: AgRvs167
Outline: as §1

AgSho1 = molecular target: AgSho1
Outline: as §1

AgSla1-D1-D2 = molecular target: AgSla1-D1-D2
Outline: as §1

AgSla1-D3 = molecular target: AgSla1-D3
Outline: as §1

CaAbp1-D1 = molecular target: CaAbp1-D1
Outline: as §1

CaAbp1-D2 = molecular target: CaAbp1-D2
Outline: as §1

CaBbc1 = molecular target: CaBbc1
Outline: as §1

CaBem1-D1 = molecular target: CaBem1-D1
Outline: as §1

CaBzz1-D1 = molecular target: CaBzz1-D1
Outline: as §1

CaBzz1-D2 = molecular target: CaBzz1-D2
Outline: as §1

CaCyk3 = molecular target: CaCyk3
Outline: as §1

CaFus1 = molecular target: CaFus1
Outline: as §1

CaHof1 = molecular target: CaHof1
Outline: as §1

CaHse1 = molecular target: CaHse1
Outline: as §1

CaLsb1 = molecular target: CaLsb1
Outline: as §1

CaLsb4 = molecular target: CaLsb4
Outline: as §1

CaMyo5 = molecular target: CaMyo5
Outline: as §1

CaNbp2 = molecular target: CaNbp2
Outline: as §1

CaRvs167 = molecular target: CaRvs167
Outline: as §1

CaRvs167-3 = molecular target: CaRvs167-3
Outline: as §1

CaSho1 = molecular target: CaSho1
Outline: as §1

CaSla1-D1-D2 = molecular target: CaSla1-D1-D2
Outline: as §1

CaSla1-D3 = molecular target: CaSla1-D3
Outline: as §1

ScAbp1 = molecular target: ScAbp1
Outline: as §1

ScBbc1 = molecular target: ScBbc1
Outline: as §1

ScBem1-D1 = molecular target: ScBem1-D1
Outline: as §1

ScBzz1-D1 = molecular target: ScBzz1-D1
Outline: as §1

ScBzz1-D2 = molecular target: ScBzz1-D2
Outline: as §1

ScCyk3 = molecular target: ScCyk3
Outline: as §1

ScFus1 = molecular target: ScFus1
Outline: as §1

ScHof1 = molecular target: ScHof1
Outline: as §1

ScHse1 = molecular target: ScHse1
Outline: as §1

ScLsb1 = molecular target: ScLsb1
Outline: as §1

ScLsb2 = molecular target: ScLsb2
Outline: as §1

ScLsb3 = molecular target: ScLsb3
Outline: as §1

ScLsb4 = molecular target: ScLsb4
Outline: as §1

ScMyo3 = molecular target: ScMyo3
Outline: as §1

ScMyo5 = molecular target: ScMyo5
Outline: as §1

ScNbp2 = molecular target: ScNbp2
Outline: as §1

ScPex13 = molecular target: ScPex13
Outline: as §1

ScRvs167 = molecular target: ScRvs167
Outline: as §1

ScSho1 = molecular target: ScSho1
Outline: as §1

ScSla1-D1-D2 = molecular target: ScSla1-D1-D2
Outline: as §1

ScSla1-D3 = molecular target: ScSla1-D3
Outline: as §1

SpAbp1-D1 = molecular target: SpAbp1-D1
Outline: as §1

SpBbc1 = molecular target: SpBbc1
Outline: as §1

SpBzz1-D1 = molecular target: SpBzz1-D1
Outline: as §1

## NMLSRPRLAKLPSIR
SpBzz1-D2
  SPOT peptide array binding signal intensity: 13
SpCyk3
  SPOT peptide array binding signal intensity: 3
SpHof1
  SPOT peptide array binding signal intensity: 100
SpHof1-2
  SPOT peptide array binding signal intensity: 59.2
SpHof1-3
  SPOT peptide array binding signal intensity: 1590
SpHse1
  SPOT peptide array binding signal intensity: 2030
SpLsb1
  SPOT peptide array binding signal intensity: 10.5
SpLsb4
  SPOT peptide array binding signal intensity: 859
SpMyo1
  SPOT peptide array binding signal intensity: 24.8
SpNbp2
  SPOT peptide array binding signal intensity: 577
SpPex13
  SPOT peptide array binding signal intensity: 74
SpRvs167
  SPOT peptide array binding signal intensity: 32.2
SpSla1-D1-D2
  SPOT peptide array binding signal intensity: 8
SpSla1-D3
  SPOT peptide array binding signal intensity: 194

## NLPKRKPPKLQGPFS
AgAbp1
  SPOT peptide array binding signal intensity: 117
AgBbc1
  SPOT peptide array binding signal intensity: 7.75
AgBem1-D1
  SPOT peptide array binding signal intensity: 244
AgBzz1-D1
  SPOT peptide array binding signal intensity: 148
AgBzz1-D2
  SPOT peptide array binding signal intensity: 77.5
AgCyk3
  SPOT peptide array binding signal intensity: 2.5
AgFus1
  SPOT peptide array binding signal intensity: 64
AgHof1
  SPOT peptide array binding signal intensity: 37.5
AgHse1
  SPOT peptide array binding signal intensity: 1020
AgLsb1
  SPOT peptide array binding signal intensity: ≤ 0
AgLsb4
  SPOT peptide array binding signal intensity: 56
AgMyo5
  SPOT peptide array binding signal intensity: 4.75
AgNbp2
  SPOT peptide array binding signal intensity: 247
AgRvs167
  SPOT peptide array binding signal intensity: 2.67
AgSho1
  SPOT peptide array binding signal intensity: 12
AgSla1-D1-D2
  SPOT peptide array binding signal intensity: 258
AgSla1-D3
  SPOT peptide array binding signal intensity: 2
CaAbp1-D1
  SPOT peptide array binding signal intensity: 1870
CaAbp1-D2
  SPOT peptide array binding signal intensity: 1400
CaBbc1
  SPOT peptide array binding signal intensity: 51
CaBem1-D1
  SPOT peptide array binding signal intensity: 13
CaBzz1-D1
  SPOT peptide array binding signal intensity: 157
CaBzz1-D2
  SPOT peptide array binding signal intensity: 162
CaCyk3
  SPOT peptide array binding signal intensity: 102
CaFus1
  SPOT peptide array binding signal intensity: 186
CaHof1
  SPOT peptide array binding signal intensity: 0.5
CaHse1
  SPOT peptide array binding signal intensity: 119
CaLsb1
  SPOT peptide array binding signal intensity: ≤ 0
CaLsb4
  SPOT peptide array binding signal intensity: 127
CaMyo5
  SPOT peptide array binding signal intensity: ≤ 0
CaNbp2
  SPOT peptide array binding signal intensity: 2240
CaRvs167
  SPOT peptide array binding signal intensity: 1.67
CaRvs167-3
  SPOT peptide array binding signal intensity: 34.2
CaSho1
  SPOT peptide array binding signal intensity: 300
CaSla1-D1-D2
  SPOT peptide array binding signal intensity: 48
CaSla1-D3
  SPOT peptide array binding signal intensity: 0.5
ScAbp1
  SPOT peptide array binding signal intensity: 179
ScBbc1
  SPOT peptide array binding signal intensity: 6.25
ScBem1-D1
  SPOT peptide array binding signal intensity: 16
ScBzz1-D1
  SPOT peptide array binding signal intensity: 39.5
ScBzz1-D2
  SPOT peptide array binding signal intensity: 4
ScCyk3
  SPOT peptide array binding signal intensity: 113
ScFus1
  SPOT peptide array binding signal intensity: 162
ScHof1
  SPOT peptide array binding signal intensity: 1.25
ScHse1
  SPOT peptide array binding signal intensity: 1280
ScLsb1
  SPOT peptide array binding signal intensity: 0.5
ScLsb2
  SPOT peptide array binding signal intensity: 3.5
ScLsb3
  SPOT peptide array binding signal intensity: 328
ScLsb4
  SPOT peptide array binding signal intensity: 21.5
ScMyo3
  SPOT peptide array binding signal intensity: 63.2
ScMyo5
  SPOT peptide array binding signal intensity: 29.5
ScNbp2
  SPOT peptide array binding signal intensity: 475
ScPex13
  SPOT peptide array binding signal intensity: 2
ScRvs167
  SPOT peptide array binding signal intensity: 23
ScSho1
  SPOT peptide array binding signal intensity: 408
ScSla1-D1-D2
  SPOT peptide array binding signal intensity: 164
ScSla1-D3
  SPOT peptide array binding signal intensity: 12.5
SpAbp1-D1
  SPOT peptide array binding signal intensity: 498
SpBbc1
  SPOT peptide array binding signal intensity: 1.5
SpBzz1-D1
  SPOT peptide array binding signal intensity: 382
SpBzz1-D2
  SPOT peptide array binding signal intensity: 0.5
SpCyk3
  SPOT peptide array binding signal intensity: 1
SpHof1
  SPOT peptide array binding signal intensity: 117
SpHof1-2
  SPOT peptide array binding signal intensity: 3.25
SpHof1-3
  SPOT peptide array binding signal intensity: 475
SpHse1
  SPOT peptide array binding signal intensity: 722
SpLsb1
  SPOT peptide array binding signal intensity: 5
SpLsb4
  SPOT peptide array binding signal intensity: 756
SpMyo1
  SPOT peptide array binding signal intensity: 254
SpNbp2
  SPOT peptide array binding signal intensity: 82.5
SpPex13
  SPOT peptide array binding signal intensity: 5
SpRvs167
  SPOT peptide array binding signal intensity: 7.17
SpSla1-D1-D2
  SPOT peptide array binding signal intensity: ≤ 0
SpSla1-D3
  SPOT peptide array binding signal intensity: 1

## YVRRRPRVRLEPLLS
AgAbp1
  SPOT peptide array binding signal intensity: 116
AgBbc1
  SPOT peptide array binding signal intensity: 30.5
AgBem1-D1
  SPOT peptide array binding signal intensity: 62.5
AgBzz1-D1
  SPOT peptide array binding signal intensity: 152
AgBzz1-D2
  SPOT peptide array binding signal intensity: 91.5
AgCyk3
  SPOT peptide array binding signal intensity: 6.5
AgFus1
  SPOT peptide array binding signal intensity: 928
AgHof1
  SPOT peptide array binding signal intensity: 35
AgHse1
  SPOT peptide array binding signal intensity: 936
AgLsb1
  SPOT peptide array binding signal intensity: 17.2
AgLsb4
  SPOT peptide array binding signal intensity: 138
AgMyo5
  SPOT peptide array binding signal intensity: 6
AgNbp2
  SPOT peptide array binding signal intensity: 424
AgRvs167
  SPOT peptide array binding signal intensity: 14.1
AgSho1
  SPOT peptide array binding signal intensity: 263
AgSla1-D1-D2
  SPOT peptide array binding signal intensity: 258
AgSla1-D3
  SPOT peptide array binding signal intensity: 15.8
CaAbp1-D1
  SPOT peptide array binding signal intensity: 603
CaAbp1-D2
  SPOT peptide array binding signal intensity: 652
CaBbc1
  SPOT peptide array binding signal intensity: 150
CaBem1-D1
  SPOT peptide array binding signal intensity: 81.5
CaBzz1-D1
  SPOT peptide array binding signal intensity: 184
CaBzz1-D2
  SPOT peptide array binding signal intensity: 108
CaCyk3
  SPOT peptide array binding signal intensity: 45.5
CaFus1
  SPOT peptide array binding signal intensity: 589
CaHof1
  SPOT peptide array binding signal intensity: 0.75
CaHse1
  SPOT peptide array binding signal intensity: 107
CaLsb1
  SPOT peptide array binding signal intensity: 0.75
CaLsb4
  SPOT peptide array binding signal intensity: 164
CaMyo5
  SPOT peptide array binding signal intensity: 8.25
